# Source: PubChem (several laboratories)
# This is a sample that favours compounds with a hit; in the whole collection about 5.9% have one here.
# ALR inh: inhibitors of human sulfhydryl oxidase ALR. P55789. purified ALR, DTT oxidation, H2O2 HRP-luminol luminescence. inhibition, % (concentration not given with the values). actives 3.8% (n = 290,000);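 active = mean replicate inhibition above about 79%, with every replicate also reaching it, limit read from the data; inconclusive = only one of the two criteria met; inactive = mean below limit and not every replicate reaching it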
# LANA-H2A inh: blocks KSHV LANA binding to histone H2A/H2B. Q9QR71. cell-free LANA-H2A/H2B peptide, fluorescence polarization. inhibition, % (test concentration not listed). actives 0.6% (n = 320,000). AID 2629; in the data active = inhibition mostly above about 10%, no sharp cut-off; inactive = mostly below about 6.7%
# PRMT1 FP inh: blocks human protein arginine methyltransferase 1; actives 1.3% (n = 370,000); Q99873; recombinant PRMT1, activity-based probe fluorescence polarization; inhibition, % at 2.79 µM;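 active = inhibition above about 21% made by adding two undisclosed values, limit read from the data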
# Rtt109 HAT inh: inhibitors of Candida albicans Rtt109/Vps75 histone acetyltransferase. purified Rtt109/Vps75, ThioGlo CoA-SH fluorescence, 4 h. Q5AAJ8. AID 540336. actives 0.16% (n = 330,000). inhibition, % at 34.9 µM;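 active = inhibition of at least 50% in every replicate; inconclusive = best replicate reaches 50% inhibition but some replicates fall short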
# rCAG RNA binder: molecules binding r(CAG) RNA repeats | r(CAG) RNA repeat, TO-PRO-1 dye displacement fluorescence | inhibition, % at 3 µM | actives 1.3% (n = 370,000);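 active = inhibition above the plate cutoff, the mean of all test compounds on that plate plus 3 SD, cut at about 35% in these data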;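 note: 0% = DMSO alone and 100% = 100 µM mitoxantrone as full dye displacement; higher means more dye released from RNA so lower well fluorescence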
# ABHD5 PLIN5 PPI: inhibitors of human ABHD5-perilipin-5 interaction; Split G. princeps luciferase complementation, luminescence, 4 h; inhibition, % at 4 µM; actives 0.78% (n = 360,000); Q00G26+Q8WTS1;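 active = inhibition above the mean inhibition across every tested compound plus 3 SD, cut at about 22% in these data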;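 note: 0% = DMSO only wells and the 100% control is not disclosed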
# Target sequence (Q00G26 whole entry, looked up): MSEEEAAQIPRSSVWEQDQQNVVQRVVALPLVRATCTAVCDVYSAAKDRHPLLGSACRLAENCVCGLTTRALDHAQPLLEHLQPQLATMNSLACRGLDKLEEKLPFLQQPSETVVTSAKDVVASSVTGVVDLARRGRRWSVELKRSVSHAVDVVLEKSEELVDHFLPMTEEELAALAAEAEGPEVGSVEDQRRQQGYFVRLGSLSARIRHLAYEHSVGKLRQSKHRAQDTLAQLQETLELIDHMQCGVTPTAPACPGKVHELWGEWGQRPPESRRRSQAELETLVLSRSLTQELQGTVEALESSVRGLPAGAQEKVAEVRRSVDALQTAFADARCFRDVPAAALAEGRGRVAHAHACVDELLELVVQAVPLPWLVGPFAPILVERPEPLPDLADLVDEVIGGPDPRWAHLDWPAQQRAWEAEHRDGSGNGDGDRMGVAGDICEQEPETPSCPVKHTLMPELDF
# Target sequence (Q8WTS1 whole entry, looked up): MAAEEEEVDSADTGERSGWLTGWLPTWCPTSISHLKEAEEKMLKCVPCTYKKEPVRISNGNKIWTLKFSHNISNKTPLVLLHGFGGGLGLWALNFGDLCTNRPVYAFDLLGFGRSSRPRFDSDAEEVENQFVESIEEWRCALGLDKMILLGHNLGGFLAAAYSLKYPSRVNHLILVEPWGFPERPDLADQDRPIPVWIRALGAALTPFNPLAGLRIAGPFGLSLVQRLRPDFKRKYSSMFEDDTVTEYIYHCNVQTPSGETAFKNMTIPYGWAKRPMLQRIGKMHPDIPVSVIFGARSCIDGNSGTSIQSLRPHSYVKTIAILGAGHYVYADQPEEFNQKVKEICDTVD
# rCAG bind conf: r(CAG) RNA repeat binding, confirmation. shares compounds with rCAG RNA binder. TO-PRO-1 dye displacement fluorescence. inhibition, % at 3 µM. actives 70% (n = 4,300). AID 652065;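 active = inhibition above a per-plate cutoff, the mean inhibition of sample wells plus 3 SD, cut at about 35% in these data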;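 note: loss of TO-PRO-1 fluorescence as compound displaces dye from 1x1 AA loop RNA; 0% = DMSO only wells and 100% = 100 µM mitoxantrone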
# dCAG dye counter: disrupts DNA CAG TO-PRO-1 complex, flagging rCAG hits. shares compounds with rCAG RNA binder. d(CAG) DNA oligo TO-PRO-1 dye displacement, fluorescence. inhibition, % at 3 µM. actives 94% (n = 4,300). AID 652068;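 active = inhibition above its plate's cutoff, the mean test-well inhibition plus 3 SD, cut at about 4.8% in these data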;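 note: 0% = DNA dye mix with DMSO and 100% = 100 µM mitoxantrone; hits displace the dye from DNA and so lower well fluorescence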
# dCAG dye DR: DNA CAG dye complex inhibition, dose response counter-screen | shares compounds with rCAG RNA binder | DNA CAG/GTC duplex TO-PRO-1 dye displacement fluorescence | IC50, µM | actives 20% (n = 250); in the data active = IC50 below about 10 µM
# An asterisk follows results filed as active; i = inactive; ? = inconclusive; / = no result given.
SMILES,ALR inh,LANA-H2A inh,PRMT1 FP inh,Rtt109 HAT inh,rCAG RNA binder,ABHD5 PLIN5 PPI,rCAG bind conf,dCAG dye counter,others
O=C(NNC(=S)NCCc1ccccc1)c1ccc(Br)s1,25,-4,7,7,54*,-8,47*,14*,dCAG dye DR=>30
Cc1ccnc(OC(C(=O)O)C(OCc2ccccc2)(c2ccccc2)c2ccc(C(F)(F)F)cc2)n1 (stereo not drawn),/,1,-3,1,50*,-12,49*,14*,dCAG dye DR=>30
Cc1cc(NS(=O)(=O)c2ccc(NC(=O)COc3ccc(Cl)c(C)c3)cc2)no1,/,/,2,8,41*,-10,32,8.3*,
COc1cccc2cc3c(nc12)C[C@@H]1CCCC(=O)N2CCC[C@@]12C3,/,/,-2,/,/,/,/,/,
CCc1nnc(NS(=O)(=O)c2ccc(NC(=O)c3cccc4ccccc34)cc2)s1,41,-2,0,/,64*,-4,44*,16*,
COC(=O)[C@@]12C[C@@H](CC(=O)NCC3CCCCC3)C(=O)N(Cc3ccco3)C1=CCC(C)(C)C2,/,/,0,/,1,-11,/,/,
Cc1cccc(OCC(=O)Nc2cc(NC(=O)COc3cccc(C)c3)cc(C(=O)O)c2)c1,48,-3,-2,-3,63*,-5,61*,22*,
O=C(N[C@H](CO)c1ccccc1)[C@H]1O[C@@H](n2ccc(=O)[nH]c2=O)[C@H](O)[C@@H]1O,/,/,-2,/,1,-6,/,/,
COc1ccc(S(=O)(=O)NC(=O)C2(C)CCN2C(=O)C2(c3ccc(Cl)cc3)CCC2)cc1 (stereo not drawn),/,/,0,/,46*,-3,35*,6.4*,
CC(C)CN(CC(C)C)C(=O)c1cn(C(C)c2ccccc2)nn1 (stereo not drawn),/,/,6,/,-1,/,/,/,
Cc1ccccc1C(=O)N[C@H](C(=O)N1CCC[C@H]1C(=O)NCCc1ccccc1Cl)C1CCCCC1,/,/,2,/,0,/,/,/,
Cc1ccc(-n2c(SCC(=O)NCc3ccco3)nc3sc(C)c(C)c3c2=O)cc1,-18,1,-1,9,-2,3,/,/,
CC1=NN(C(N)=S)C(=O)C1N=Nc1c(Br)cc(Br)cc1Br (stereo not drawn),98*,1,2,14,46*,-4,43*,13*,dCAG dye DR=>30
COc1cc(NC(=NS(=O)(=O)c2ccccc2)c2ccccc2)ncn1,/,/,0,-1,3,-6,/,/,
COC(=O)[C@]12C[C@H](CC(=O)NCc3ccc(C)o3)C(=O)N(Cc3ccc(Cl)cc3Cl)C1=C[C@H](C1CCCC1)O[C@@H]2C,/,/,6,/,8,/,/,/,
CCCc1cc2c(-c3ccccc3)cc(=O)oc2cc1OCc1ccc(C(=O)O)o1,42,-5,4,0,57*,2,73*,27*,dCAG dye DR=i
CCCOc1ccc(C(=O)NNC(=S)NC(=O)c2cccs2)cc1,97*,6,-1,17,41*,-6,35*,11*,
COc1ccc(/C=C2\S/C(=N/S(=O)(=O)c3cccs3)NC2=O)cc1,97*,0,0,?,73*,1,50*,16*,
COc1ccc(C2CC(c3ccccc3)=NN2c2ccc(Cl)c(C(=O)O)c2)cc1 (stereo not drawn),98*,-1,7,-300,61*,3,55*,17*,
COc1ccc(S(=O)(=O)Nc2cc(SCC(=O)O)c(O)c3ccccc23)cc1,56,-2,52*,-7,38*,-8,48*,18*,
CC1CCN(S(=O)(=O)c2nnc(NC(=O)c3ccccc3Br)s2)CC1,4,-1,-2,12,37*,11,28,6.5*,
CCCCNC(=O)Cn1cnc2c(cnn2-c2ccc(C)cc2)c1=O,-22,0,-1,2,-2,5,/,/,
Cc1cccc(NC(=S)N/N=C/c2ccc([N+](=O)[O-])s2)c1,-29,-6,1,7,36*,-9,18,11*,
Cc1cc(C)c2nc(N3C(=O)C(O)=C(C(=O)c4ccco4)C3c3ccc(O)cc3)sc2c1 (stereo not drawn),99*,/,13,16,84*,-18,81*,43*,
CCCN1C(=O)/C(=C/c2ccc(N3CCOCC3)cc2)NC1=S,74,-2,-11,1,-19,0,/,/,
SMILES,ALR inh,LANA-H2A inh,PRMT1 FP inh,Rtt109 HAT inh,rCAG RNA binder,ABHD5 PLIN5 PPI,rCAG bind conf,dCAG dye counter,others
CC1=NN(c2ccc(C)c(C)c2)C(=O)C1C(c1cccc(O)c1)C1C(=O)N(c2ccc(C)c(C)c2)N=C1C (stereo not drawn),-9,-1,6,17,70*,6,78*,37*,
CCn1c(CCCCc2n[nH]c(=S)n2CC)n[nH]c1=S,18,2,2,12,-3,-3,/,/,
O=c1cc(-c2ccccc2Cl)oc2c([N+](=O)[O-])c(O)cc(O)c12,57,-1,1,1,51*,0,35*,12*,
O=C(Nc1ccc(Br)c2ccccc12)c1ccc2ccccc2c1O,-7,-1,11,0,77*,-5,78*,40*,
Oc1c(Br)cc(Br)cc1/C=N/NC(=S)N[C@H]1CC2C=CC1C2 (stereo partly drawn),0,-6,-5,8,74*,-4,66*,29*,dCAG dye DR=i
Cc1nn(C(C)C(=O)N2CCCC2)c(=O)c2nn(-c3ccccc3)c(C)c12 (stereo not drawn),-5,2,1,8,-4,-3,/,/,
CCn1c(SCC(=O)Nc2nc(-c3ccc(C)cc3)cs2)nnc1-c1ccccc1,4,2,-2,3,1,1,/,/,
CCOc1cccc(C=NNc2ccc(S(=O)(=O)Nc3ccccc3C(=O)O)cc2[N+](=O)[O-])c1O,57,-1,0,-3,76*,-3,86*,54*,
O=S(=O)(Nc1nc2ccc(S(=O)(=O)N3CCCC3)cc2s1)c1ccc(F)cc1,-7,6,8,-6,69*,0,52*,20*,
CC1CC(C)(C)NC(=S)N1CCC(=O)N1CCN(c2ccccc2)CC1 (stereo not drawn),?,3,4,4,-7,-4,/,/,
O=C(NCCCN1CCCC1=O)C(=O)NCC1OCCCN1S(=O)(=O)c1cc(F)ccc1F (stereo not drawn),-6,1,-1,4,-1,-7,/,/,
Cc1ccc2c(=O)n3c(nc2c1)C(Cc1ccc(O)cc1)NC(=O)c1cccnc1-3 (stereo not drawn),/,/,-2,/,1,-2,/,/,
Cc1ccc(S(=O)(=O)Nc2ccc3c(c2)n(C)c(=O)n3C)cc1,2,-2,3,-5,-1,5,/,/,
O=c1[nH]c2ccc(NC(=S)Nc3ccccc3Cl)cc2[nH]1,?,5,1,0,0,-3,/,/,
Cc1ccc(C(=O)Nc2scc(-c3ccccc3)c2C(=O)O)cc1,-10,5,6,-3,51*,4,34,8.8*,
COC(=O)[C@]12C[C@H](CC(=O)N3CCSCC3)C(=O)N(Cc3ccco3)C1=C[C@H](C1CCCC1)O[C@@H]2C,/,/,3,/,1,/,/,/,
CN1/C(=C\C=N\NC(=O)c2ccccc2Br)C(C)(C)c2ccccc21,/,/,1,4,-5,0,/,/,
